Data as given in PubChem BioAssay (EPA / NIEHS).
Calls of active or inactive are those of the source. Rule for the calls: active = hit-call score of the fitted dose curve at least 0.9, where 1 is the maximum; inactive = score below 0.9.

Experiments:
Details in all cases: mRNA level, 48 h; actives raise or lower the signal
CYP2C9 (gene 1559) = experiment: LTEA_HepaRG_CYP2C9: Life Technologies and Expression Analysis (LTEA) Assay for CYP2C9 using HepaRG (AID 2283484)
Outline: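 Differentiated human HepaRG cells in serum-free induction medium were exposed 48 h to chemicals in 8-point half-log series from 100 uM (0.5% DMSO), in duplicate. CYP2C9 mRNA was measured by qRT-PCR, normalized to ACTB/GAPDH/POLR2A, with bidirectional fitting versus DMSO.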

CYP2E1 (gene 1571) = experiment: LTEA_HepaRG_CYP2E1: Life Technologies and Expression Analysis (LTEA) Assay for CYP2E1 using HepaRG (AID 2283485)
Outline: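 HepaRG cells in serum-free induction medium exposed 48 h to test chemicals, 8 half-log concentrations up to 100 uM in 0.5% DMSO, duplicate. CYP2E1 mRNA by qRT-PCR, normalized to ACTB, GAPDH, POLR2A; bidirectional fit versus DMSO.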

CYP4A11 (gene 1579) = experiment: LTEA_HepaRG_CYP4A11: Life Technologies and Expression Analysis (LTEA) Assay for CYP4A11 using HepaRG (AID 2283486)
Outline: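 Readout is CYP4A11 transcript level by qRT-PCR, normalized to three housekeeping genes and fitted bidirectionally against 0.5% DMSO. Human HepaRG cells were treated 48 h, in duplicate, with an 8-point half-log series topping at 100 uM.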

[1] = read-out: Cytochrome P450 3A4 (Homo sapiens) (UniProt P08684); experiment: LTEA_HepaRG_CYP3A4: Life Technologies and Expression Analysis (LTEA) Assay for CYP3A4 using HepaRG (AID 2283487)
Outline: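 CYP3A4 transcript measured by TaqMan qRT-PCR and normalized to three housekeeping genes after 48 h chemical exposure of human HepaRG cells. Top concentration 100 uM, half-log steps, 0.5% DMSO vehicle; gain or loss fitted against DMSO baseline.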

[2] = read-out: DNA damage-inducible transcript 3 (DDIT3), DDIT3 (gene 1649); experiment: LTEA_HepaRG_DDIT3: Life Technologies and Expression Analysis (LTEA) Assay for DNA damage-inducible transcript 3 (DDIT3) using HepaRG (AID 2283488)
Outline: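 Differentiated human HepaRG cells in serum-free induction medium were exposed in duplicate for 48 h to 8 concentrations (top 100 uM, half-log steps, 0.5% DMSO). DDIT3 mRNA measured by TaqMan qRT-PCR, normalized to ACTB/GAPDH/POLR2A; bidirectional fit versus DMSO.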

[3] = read-out: Pro-epidermal growth factor (Homo sapiens) (UniProt P01133); experiment: LTEA_HepaRG_EGF: Life Technologies and Expression Analysis (LTEA) Assay for Epidermal growth factor (EGF) using HepaRG (AID 2283489)
Outline: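 EGF transcript measured by Fluidigm TaqMan qRT-PCR with three housekeeping genes for normalization, 48 h after dosing HepaRG cultures in duplicate (top 100 uM, half-log steps, 0.5% DMSO vehicle). Gain or loss relative to DMSO fitted.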

[4] = read-out: Early growth response protein 1 (EGR1) transcription factor, EGR1 (gene 1958); experiment: LTEA_HepaRG_EGR1: Life Technologies and Expression Analysis (LTEA) Assay for Early growth response protein 1 (EGR1) transcription factor using HepaRG (AID 2283490)
Outline: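 Differentiated HepaRG cells in serum-free induction medium exposed 48 hours, duplicate, to 8 half-log concentrations up to 100 uM in 0.5% DMSO. EGR1 mRNA measured by TaqMan qRT-PCR, normalized to ACTB, GAPDH, POLR2A; bidirectional fit versus DMSO.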

[5] = read-out: Ezrin (EZR), EZR (gene 7430); experiment: LTEA_HepaRG_EZR: Life Technologies and Expression Analysis (LTEA) Assay for Ezrin (EZR) using HepaRG (AID 2283491)
Outline: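 HepaRG, 48 h chemical exposure, 8-pt half-log series from 100 uM, 0.5% DMSO vehicle, duplicates. Read-out: EZR mRNA by TaqMan qRT-PCR (Fluidigm array), housekeeping-normalized; bidirectional curve fit vs DMSO baseline.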

[6] = read-out: Cytochrome P450 3A7 (Homo sapiens) (UniProt P24462); experiment: LTEA_HepaRG_CYP3A7: Life Technologies and Expression Analysis (LTEA) Assay for CYP3A7 using HepaRG (AID 2283492)
Outline: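 CYP3A7 transcript measured by qRT-PCR (ACTB, GAPDH, POLR2A normalization) after 48 h chemical exposure of HepaRG cells in duplicate. Eight half-log concentrations, maximum 100 uM, 0.5% DMSO vehicle; bidirectional curve fitting against DMSO baseline.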

CYP3A5 (gene 1577) = experiment: LTEA_HepaRG_CYP3A5: Life Technologies and Expression Analysis (LTEA) Assay for CYP3A5 using HepaRG (AID 2283493)
Outline: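 Differentiated HepaRG cells in serum-free induction medium were dosed 48 h with test chemicals (8-point half-log series, top 100 uM, 0.5% DMSO, duplicate). CYP3A5 mRNA measured by qRT-PCR, normalized to ACTB, GAPDH, POLR2A; bidirectional fit versus DMSO.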

Measured: AC50

Cytochrome P450 3A7 (Homo sapiens), sequence (P24462 whole entry, looked up): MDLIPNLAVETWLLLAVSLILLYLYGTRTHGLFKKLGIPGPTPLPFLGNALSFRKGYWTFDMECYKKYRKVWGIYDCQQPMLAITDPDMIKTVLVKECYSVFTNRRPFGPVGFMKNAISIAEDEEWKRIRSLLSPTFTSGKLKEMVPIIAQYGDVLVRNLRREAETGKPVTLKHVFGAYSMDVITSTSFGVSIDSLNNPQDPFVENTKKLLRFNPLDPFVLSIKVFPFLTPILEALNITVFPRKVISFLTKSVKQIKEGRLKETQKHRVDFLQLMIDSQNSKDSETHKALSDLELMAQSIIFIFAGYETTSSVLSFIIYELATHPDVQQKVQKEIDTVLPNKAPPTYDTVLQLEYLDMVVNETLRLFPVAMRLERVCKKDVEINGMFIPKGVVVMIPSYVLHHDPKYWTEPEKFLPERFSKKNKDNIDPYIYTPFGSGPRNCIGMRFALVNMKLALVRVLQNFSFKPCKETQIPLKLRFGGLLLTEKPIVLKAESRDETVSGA
Cytochrome P450 3A4 (Homo sapiens), sequence (P08684 whole entry, looked up): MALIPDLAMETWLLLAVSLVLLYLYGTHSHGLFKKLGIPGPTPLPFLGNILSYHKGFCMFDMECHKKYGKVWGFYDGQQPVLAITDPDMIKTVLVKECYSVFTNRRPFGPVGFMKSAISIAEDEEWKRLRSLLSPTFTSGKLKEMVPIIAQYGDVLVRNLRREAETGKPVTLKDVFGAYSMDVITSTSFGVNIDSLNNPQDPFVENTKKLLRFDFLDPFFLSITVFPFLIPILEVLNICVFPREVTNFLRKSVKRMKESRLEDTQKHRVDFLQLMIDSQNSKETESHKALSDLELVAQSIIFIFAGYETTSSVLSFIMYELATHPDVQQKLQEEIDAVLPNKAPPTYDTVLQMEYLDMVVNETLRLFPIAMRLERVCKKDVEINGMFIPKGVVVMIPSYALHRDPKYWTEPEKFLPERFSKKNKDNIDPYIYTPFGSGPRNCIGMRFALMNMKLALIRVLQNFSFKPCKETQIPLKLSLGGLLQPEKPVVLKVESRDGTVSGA

COC(=O)N(OC)c1ccccc1COc1ccn(-c2ccc(Cl)cc2)n1
active: CYP2C9 (gene 1559) 74.7 µM | CYP2E1 (gene 1571) 34.1 µM | [1] 78.5 µM | [2] 60.9 µM | [3] 12.1 µM | [6] 74 µM | CYP3A5 (gene 1577) 87 µM
inactive: CYP4A11 (gene 1579) | [4] | [5]

COc1cnc(OC)n2nc(NS(=O)(=O)c3c(OCC(F)F)cccc3C(F)(F)F)nc12
inactive: CYP2C9 (gene 1559) | [2] | [3] | [4] | [5] | [6] | CYP3A5 (gene 1577)
active: CYP2E1 (gene 1571) 30.2 µM | CYP4A11 (gene 1579) 11.5 µM | [1] 8.2 µM

COC(=O)c1ccccc1C(=O)OC
inactive: CYP2C9 (gene 1559) | CYP2E1 (gene 1571) | CYP4A11 (gene 1579) | [1] | [2] | [3] | [4] | [5] | [6] | CYP3A5 (gene 1577)

OC(c1ccc(Cl)cc1)(c1cncnc1)c1ccccc1Cl (stereo unspecified)
active: CYP2C9 (gene 1559) 83.7 µM | CYP2E1 (gene 1571) 46.7 µM | CYP4A11 (gene 1579) 70.4 µM | [1] 11.4 µM | [2] 71.8 µM | [3] 34.1 µM | [6] 11.9 µM
inactive: [4] | [5] | CYP3A5 (gene 1577)

CC1COC(Cn2cncn2)(c2ccc(Oc3ccc(Cl)cc3)cc2Cl)O1 (stereo unspecified)
active: CYP2C9 (gene 1559) 15.7 µM | CYP2E1 (gene 1571) 8.67 µM | CYP4A11 (gene 1579) 12.9 µM | [1] 23.2 µM | [2] 12 µM | [4] 63.2 µM | [5] 0.479 µM | CYP3A5 (gene 1577) 84.1 µM
inactive: [3] | [6]

COP(=S)(OC)Oc1nc(Cl)c(Cl)cc1Cl
inactive: CYP2C9 (gene 1559) | CYP2E1 (gene 1571) | CYP4A11 (gene 1579) | [1] | [2] | [3] | [4] | [5] | [6] | CYP3A5 (gene 1577)

N#Cc1cc(Br)c(O)c(Br)c1
active: CYP2C9 (gene 1559) 14.4 µM | CYP2E1 (gene 1571) 17.1 µM | CYP4A11 (gene 1579) 26.6 µM | [1] 16.1 µM | [2] 68.3 µM | [3] 15.3 µM | [4] 10 µM | [6] 11.3 µM | CYP3A5 (gene 1577) 9.58 µM
inactive: [5]

Cc1cc(Cl)ccc1OCC(=O)O
active: CYP2E1 (gene 1571) 30.9 µM | CYP4A11 (gene 1579) 12 µM | [6] 18.8 µM
inactive: CYP2C9 (gene 1559) | [1] | [2] | [3] | [4] | [5] | CYP3A5 (gene 1577)

CC1=C(C(=O)Nc2ccccc2)SCCO1
active: CYP2E1 (gene 1571) 74.5 µM
inactive: CYP2C9 (gene 1559) | CYP4A11 (gene 1579) | [1] | [2] | [3] | [4] | [5] | [6] | CYP3A5 (gene 1577)

C#CCOS(=O)OC1CCCCC1Oc1ccc(C(C)(C)C)cc1 (stereo unspecified)
inactive: [4] | [5]
active: CYP2C9 (gene 1559) 25.6 µM | CYP2E1 (gene 1571) 22.6 µM | CYP4A11 (gene 1579) 25.9 µM | [1] 28.8 µM | [2] 15.2 µM | [3] 29.4 µM | [6] 29.5 µM | CYP3A5 (gene 1577) 30.1 µM

Cc1ccc(-c2c(Cl)nc(C#N)n2S(=O)(=O)N(C)C)cc1
inactive: [3] | [4] | [5] | CYP3A5 (gene 1577)
active: CYP2C9 (gene 1559) 7.78 µM | CYP2E1 (gene 1571) 5.17 µM | CYP4A11 (gene 1579) 10.4 µM | [1] 24.8 µM | [2] 21.7 µM | [6] 83.5 µM

CCOP(=S)(OCC)SCn1c(=O)oc2cc(Cl)ccc21
inactive: CYP2C9 (gene 1559) | CYP2E1 (gene 1571) | CYP4A11 (gene 1579) | [1] | [2] | [3] | [4] | [5] | [6] | CYP3A5 (gene 1577)

Cc1c(F)c(F)c(COC(=O)C2C(/C=C(\Cl)C(F)(F)F)C2(C)C)c(F)c1F (stereo unspecified)
active: CYP2E1 (gene 1571) 72.3 µM | [3] 50 µM
inactive: CYP2C9 (gene 1559) | CYP4A11 (gene 1579) | [1] | [2] | [4] | [5] | [6] | CYP3A5 (gene 1577)

CCON=C(CC)C1=C(O)CC(c2c(C)cc(C)cc2C)CC1=O (stereo unspecified)
active: CYP2E1 (gene 1571) 43.6 µM | CYP4A11 (gene 1579) 25 µM
inactive: CYP2C9 (gene 1559) | [2] | [3] | [4] | [5] | CYP3A5 (gene 1577)

Fc1ccc(Oc2ccnc3cc(Cl)cc(Cl)c23)cc1
active: CYP2C9 (gene 1559) 86.8 µM | CYP2E1 (gene 1571) 77.7 µM | CYP4A11 (gene 1579) 70.1 µM | [2] 65.1 µM | [3] 32.8 µM | [6] 79.4 µM
inactive: [1] | [4] | [5] | CYP3A5 (gene 1577)

CCCCC(CC)COC(=O)c1ccccc1C(=O)OCC(CC)CCCC (stereo unspecified)
inactive: CYP2C9 (gene 1559) | CYP2E1 (gene 1571) | CYP4A11 (gene 1579) | [2] | [3] | [4] | [5] | [6] | CYP3A5 (gene 1577)

COP(N)(=O)SC (stereo unspecified)
inactive: CYP2C9 (gene 1559) | CYP2E1 (gene 1571) | CYP4A11 (gene 1579) | [1] | [2] | [3] | [4] | [5] | [6] | CYP3A5 (gene 1577)

CC(C)(C)c1ccc(CSc2cnn(C(C)(C)C)c(=O)c2Cl)cc1
inactive: [3]
active: CYP2C9 (gene 1559) 13.4 µM | CYP2E1 (gene 1571) 1.48 µM | CYP4A11 (gene 1579) 1.75 µM | [1] 1.56 µM | [2] 2.06 µM | [4] 1.12 µM | [6] 1.05 µM | CYP3A5 (gene 1577) 2.11 µM
